Measured values published in ChEMBL document CHEMBL1961873, “Compounds: GSK PKIS; Assays: Nanosyn kinase panel” (2012).
Several values for one entry are separate records, joined by “and”; a condition that tells them apart may be missing. Identical values can stand only once.

How the values were obtained:
[1] = target: Serine/threonine-protein kinase PAK 6 (Homo sapiens) (UniProt Q9NQU5); details: at 1 µM;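 further: values are mean percent inhibition of PAK6 kinase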
[2] = tested on: Tyrosine-protein kinase ABL1 (Homo sapiens), P00519 [E255K]; details: at 0.1 µM
[3] = tested on: Tyrosine-protein kinase ABL1 (Homo sapiens), P00519 [E255K]; details: at 1 µM
[4] = tested on: Tyrosine-protein kinase ABL1 (Homo sapiens), P00519 [H396P]; details: at 0.1 µM
[5] = tested on: Tyrosine-protein kinase ABL1 (Homo sapiens), P00519 [H396P]; details: at 1 µM
[6] = tested on: Tyrosine-protein kinase ABL1 (Homo sapiens), P00519 [M351T]; details: at 0.1 µM
[7] = tested on: Tyrosine-protein kinase ABL1 (Homo sapiens), P00519 [M351T]; details: at 1 µM
[8] = tested on: Tyrosine-protein kinase ABL1 (Homo sapiens), P00519 [Q252H]; details: at 0.1 µM
[9] = tested on: Tyrosine-protein kinase ABL1 (Homo sapiens), P00519 [Q252H]; details: at 1 µM
[10] = tested on: Tyrosine-protein kinase ABL1 (Homo sapiens), P00519 [T315I]; details: at 0.1 µM
[11] = tested on: Tyrosine-protein kinase ABL1 (Homo sapiens), P00519 [T315I]; details: at 1 µM
[12] = tested on: Tyrosine-protein kinase ABL1 (Homo sapiens), P00519 [Y253F]; details: at 0.1 µM
[13] = tested on: Tyrosine-protein kinase ABL1 (Homo sapiens), P00519 [Y253F]; details: at 1 µM
[14] = target: Tyrosine-protein kinase ABL1 (Homo sapiens) (UniProt P00519); details: at 0.1 µM
[15] = target: Tyrosine-protein kinase ABL1 (Homo sapiens) (UniProt P00519); details: at 1 µM
[16] = target: ALK tyrosine kinase receptor (Homo sapiens) (UniProt Q9UM73); details: at 0.1 µM
ALK tyrosine kinase receptor (Homo sapiens), sequence (Q9UM73 19-1620 limits assumed): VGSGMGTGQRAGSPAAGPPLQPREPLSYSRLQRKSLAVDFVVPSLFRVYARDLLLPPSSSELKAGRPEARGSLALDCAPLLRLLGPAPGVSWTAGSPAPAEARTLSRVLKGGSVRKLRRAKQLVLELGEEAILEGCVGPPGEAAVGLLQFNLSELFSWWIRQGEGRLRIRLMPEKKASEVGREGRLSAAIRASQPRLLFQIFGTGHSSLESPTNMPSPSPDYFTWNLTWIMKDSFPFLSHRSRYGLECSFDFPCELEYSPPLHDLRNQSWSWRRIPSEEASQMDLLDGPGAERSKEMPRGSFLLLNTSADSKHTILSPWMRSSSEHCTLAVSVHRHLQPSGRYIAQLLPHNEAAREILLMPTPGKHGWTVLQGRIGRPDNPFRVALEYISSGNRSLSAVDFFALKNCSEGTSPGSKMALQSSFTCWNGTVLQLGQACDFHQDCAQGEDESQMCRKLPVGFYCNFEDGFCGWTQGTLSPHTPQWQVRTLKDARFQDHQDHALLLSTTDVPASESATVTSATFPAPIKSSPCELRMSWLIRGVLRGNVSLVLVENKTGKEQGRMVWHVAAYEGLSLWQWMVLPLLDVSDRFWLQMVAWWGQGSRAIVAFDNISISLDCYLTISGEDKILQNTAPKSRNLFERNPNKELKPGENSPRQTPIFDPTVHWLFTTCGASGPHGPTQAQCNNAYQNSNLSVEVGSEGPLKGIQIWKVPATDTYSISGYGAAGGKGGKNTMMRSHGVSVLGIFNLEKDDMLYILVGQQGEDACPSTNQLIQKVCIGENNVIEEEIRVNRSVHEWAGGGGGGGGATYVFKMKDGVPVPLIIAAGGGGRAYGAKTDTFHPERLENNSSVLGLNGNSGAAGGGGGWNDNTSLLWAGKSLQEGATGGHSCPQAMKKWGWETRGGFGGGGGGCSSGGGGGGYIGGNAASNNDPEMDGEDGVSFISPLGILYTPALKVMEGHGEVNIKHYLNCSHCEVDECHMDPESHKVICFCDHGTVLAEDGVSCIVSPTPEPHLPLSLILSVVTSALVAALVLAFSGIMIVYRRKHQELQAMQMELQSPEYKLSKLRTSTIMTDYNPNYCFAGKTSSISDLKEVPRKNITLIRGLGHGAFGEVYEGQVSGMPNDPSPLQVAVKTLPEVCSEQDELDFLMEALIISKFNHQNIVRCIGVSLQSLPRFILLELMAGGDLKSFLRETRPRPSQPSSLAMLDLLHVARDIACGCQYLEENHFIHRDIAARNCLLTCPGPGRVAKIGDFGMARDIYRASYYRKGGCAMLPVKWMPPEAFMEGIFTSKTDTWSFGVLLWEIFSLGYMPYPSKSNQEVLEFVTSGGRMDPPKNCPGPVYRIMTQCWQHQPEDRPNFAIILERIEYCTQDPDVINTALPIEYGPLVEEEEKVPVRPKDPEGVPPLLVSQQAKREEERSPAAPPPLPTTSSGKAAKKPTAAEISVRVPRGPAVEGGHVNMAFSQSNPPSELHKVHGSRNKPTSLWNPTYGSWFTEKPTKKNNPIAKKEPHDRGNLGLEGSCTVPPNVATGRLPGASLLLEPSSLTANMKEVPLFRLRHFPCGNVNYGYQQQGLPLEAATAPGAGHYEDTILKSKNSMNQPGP

[17] = target: ALK tyrosine kinase receptor (Homo sapiens) (UniProt Q9UM73); details: at 1 µM
[18] = target: Tyrosine-protein kinase ABL2 (Homo sapiens) (UniProt P42684); details: at 0.1 µM
Tyrosine-protein kinase ABL2 (Homo sapiens), sequence (P42684 whole entry): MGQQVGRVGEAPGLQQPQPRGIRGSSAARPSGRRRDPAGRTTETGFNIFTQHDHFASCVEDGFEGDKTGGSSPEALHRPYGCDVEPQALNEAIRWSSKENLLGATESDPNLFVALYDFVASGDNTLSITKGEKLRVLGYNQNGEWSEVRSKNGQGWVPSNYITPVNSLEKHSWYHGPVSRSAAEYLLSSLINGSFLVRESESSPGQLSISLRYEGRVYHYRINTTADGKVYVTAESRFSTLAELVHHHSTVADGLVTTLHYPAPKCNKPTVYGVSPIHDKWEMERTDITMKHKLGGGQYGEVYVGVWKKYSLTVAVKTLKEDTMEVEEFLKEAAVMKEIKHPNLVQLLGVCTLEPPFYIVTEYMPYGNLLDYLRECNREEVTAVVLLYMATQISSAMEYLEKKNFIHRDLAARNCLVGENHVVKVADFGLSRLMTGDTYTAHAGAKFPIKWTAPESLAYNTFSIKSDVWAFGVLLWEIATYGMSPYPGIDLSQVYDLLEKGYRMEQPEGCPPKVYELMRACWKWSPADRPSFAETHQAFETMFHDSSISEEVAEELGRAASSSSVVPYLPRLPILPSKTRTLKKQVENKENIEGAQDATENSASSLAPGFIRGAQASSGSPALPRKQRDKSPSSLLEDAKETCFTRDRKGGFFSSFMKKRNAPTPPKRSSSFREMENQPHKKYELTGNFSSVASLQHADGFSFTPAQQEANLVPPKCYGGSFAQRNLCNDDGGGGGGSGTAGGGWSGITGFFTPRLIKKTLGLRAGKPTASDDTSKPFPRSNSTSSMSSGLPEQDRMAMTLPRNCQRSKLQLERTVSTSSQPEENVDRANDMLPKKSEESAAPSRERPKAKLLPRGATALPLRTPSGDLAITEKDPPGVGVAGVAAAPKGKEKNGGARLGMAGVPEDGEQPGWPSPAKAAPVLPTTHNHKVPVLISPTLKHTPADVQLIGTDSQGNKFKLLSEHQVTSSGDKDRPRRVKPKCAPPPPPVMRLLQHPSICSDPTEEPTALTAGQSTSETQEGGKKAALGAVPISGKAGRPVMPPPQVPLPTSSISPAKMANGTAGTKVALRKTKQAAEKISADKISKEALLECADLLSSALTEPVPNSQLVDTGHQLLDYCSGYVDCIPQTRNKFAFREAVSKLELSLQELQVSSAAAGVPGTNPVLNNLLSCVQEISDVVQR

[19] = target: Tyrosine-protein kinase ABL2 (Homo sapiens) (UniProt P42684); details: at 1 µM
[20] = target: Tyrosine-protein kinase receptor UFO (Homo sapiens) (UniProt P30530); details: at 0.1 µM;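 further: values are mean percent inhibition of AXL from the GSK PKIS screen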
Tyrosine-protein kinase receptor UFO (Homo sapiens), sequence (P30530 whole entry): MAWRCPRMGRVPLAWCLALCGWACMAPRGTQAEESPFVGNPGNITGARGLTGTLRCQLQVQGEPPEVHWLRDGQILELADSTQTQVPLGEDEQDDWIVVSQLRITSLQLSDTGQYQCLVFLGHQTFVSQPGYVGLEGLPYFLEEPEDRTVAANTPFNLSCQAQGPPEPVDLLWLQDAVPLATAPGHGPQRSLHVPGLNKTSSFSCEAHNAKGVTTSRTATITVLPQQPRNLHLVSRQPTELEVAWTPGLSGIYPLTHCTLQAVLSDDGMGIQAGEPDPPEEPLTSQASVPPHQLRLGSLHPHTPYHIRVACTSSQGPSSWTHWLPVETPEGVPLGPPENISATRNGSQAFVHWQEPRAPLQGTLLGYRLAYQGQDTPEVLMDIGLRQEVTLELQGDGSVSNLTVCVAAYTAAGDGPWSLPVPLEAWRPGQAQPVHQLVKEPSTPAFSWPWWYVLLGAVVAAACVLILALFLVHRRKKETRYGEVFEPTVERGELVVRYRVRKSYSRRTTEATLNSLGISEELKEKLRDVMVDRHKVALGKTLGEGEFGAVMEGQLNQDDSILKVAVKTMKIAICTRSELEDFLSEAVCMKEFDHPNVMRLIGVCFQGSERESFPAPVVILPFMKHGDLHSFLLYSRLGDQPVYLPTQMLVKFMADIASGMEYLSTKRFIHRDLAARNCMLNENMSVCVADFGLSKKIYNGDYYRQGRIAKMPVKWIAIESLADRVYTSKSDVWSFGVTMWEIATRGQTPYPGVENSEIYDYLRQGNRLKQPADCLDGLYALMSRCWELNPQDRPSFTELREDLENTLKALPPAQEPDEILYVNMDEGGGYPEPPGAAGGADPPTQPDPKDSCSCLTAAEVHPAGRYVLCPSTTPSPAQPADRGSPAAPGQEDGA

Serine/threonine-protein kinase PAK 6 (Homo sapiens), sequence (Q9NQU5 whole entry, looked up): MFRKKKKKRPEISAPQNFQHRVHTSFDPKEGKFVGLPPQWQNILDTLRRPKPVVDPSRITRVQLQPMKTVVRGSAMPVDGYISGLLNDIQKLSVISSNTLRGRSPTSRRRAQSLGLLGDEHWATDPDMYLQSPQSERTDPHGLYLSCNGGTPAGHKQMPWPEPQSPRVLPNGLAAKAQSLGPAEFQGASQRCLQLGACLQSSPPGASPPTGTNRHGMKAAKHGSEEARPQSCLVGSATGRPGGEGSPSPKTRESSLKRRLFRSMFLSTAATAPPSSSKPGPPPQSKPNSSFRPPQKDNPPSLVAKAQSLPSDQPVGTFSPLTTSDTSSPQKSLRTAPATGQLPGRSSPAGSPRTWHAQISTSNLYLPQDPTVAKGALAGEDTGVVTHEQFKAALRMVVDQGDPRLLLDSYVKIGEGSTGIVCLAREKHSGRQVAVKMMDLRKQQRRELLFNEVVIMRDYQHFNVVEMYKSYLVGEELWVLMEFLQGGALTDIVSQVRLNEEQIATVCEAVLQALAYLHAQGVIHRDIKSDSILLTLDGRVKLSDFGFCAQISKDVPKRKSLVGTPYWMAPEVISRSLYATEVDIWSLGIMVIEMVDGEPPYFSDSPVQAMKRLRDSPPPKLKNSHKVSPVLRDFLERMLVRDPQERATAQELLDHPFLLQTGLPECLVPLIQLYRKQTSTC

Row | Structure (SMILES) | inhibition [1] | inhibition [2] | inhibition [3] | inhibition [4] | inhibition [5] | inhibition [6] | inhibition [7] | inhibition [8] | inhibition [9] | inhibition [10] | inhibition [11] | inhibition [12] | inhibition [13] | inhibition [14] | inhibition [15] | inhibition [16] | inhibition [17] | inhibition [18] | inhibition [19] | inhibition [20]
1 | Cn1c(-c2nonc2N)nc2cnccc21 | 0.39% | 2.74% | 1.01% | 2.83% | 2.87% | 1.44% | 2.81% | 2.07% | 1.71% | 0.03% | 1.83% | 4.55% | 0.38% | 4% | 4.6% | 1.93% | 3.93% | 2.62% | 7.75% | -6.37%
2 | COc1ccc(-c2nn3ncccc3c2-c2ccnc(Nc3ccc(F)c(F)c3)n2)cc1 | -1.89% | 3.61% | 10.3% | 4.57% | 22.8% | 17% | 58.1% | 12.2% | 47.4% | 5.18% | 16.6% | 5.29% | 17.1% | 3.82% | 14.7% | 2.49% | 8.04% | 2.7% | 11.9% | -1.84%
3 | COC(=O)Nc1nc2cc(Oc3ccc(NC(=O)Nc4ccccc4)cc3)ccc2[nH]1 | -2.94% | 4.95% | 11.4% | 14.1% | 41% | 28.9% | 47.8% | 22.5% | 51.8% | 15.9% | 31.3% | 6.49% | 18.9% | 5.66% | 11.3% | 1.19% | 2.23% | 9.07% | 16.8% | -7.01%
4 | COc1cccc(Nc2nccc(-c3cnn4ncccc34)n2)c1 | 5.36% | 5.54% | 23.1% | 8.68% | 41.2% | 8.35% | 45% | 9.38% | 46.5% | 3.94% | 30% | 7.39% | 39.2% | 4.97% | 40.9% | 5.36% | 32.3% | 6.41% | 44.2% | -0.07%
5 | FC(F)(F)CNc1nccc(-c2cnn3ncccc23)n1 | -2.36% | 6.33% | 1.46% | 2.61% | 2.38% | 0.25% | 0.76% | 1.08% | 1.59% | 0.06% | 0.38% | 0.37% | 2.04% | 1.87% | 4% | 2.79% | 3.31% | 0.3% | 3.29% | -3.79%
6 | Nc1ncnc2occ(-c3ccc(NC(=O)Nc4cc(C(F)(F)F)ccc4F)cc3)c12 | 0.09% and -8.17% | 5.05% and 2.1% | 33.4% and 18.4% | 24.2% and 11.5% | 73.1% and 58.4% | 56.4% and 49.1% | 84.6% and 76.3% | 55.7% and 45.2% | 79.1% and 74% | 53.6% and 39.2% | 91.1% and 85% | 10.7% and 5.56% | 44.9% and 29.1% | 10.9% and 4.97% | 58.9% and 35.7% | 2.84% and -1.14% | 22.8% and 12.6% | 25.2% and 23.9% | 64.2% and 56.4% | -3.96% and -3.19%
7 | NS(=O)(=O)c1ccc(N/N=C2\C(=O)Nc3ccc(C(=O)NCc4ccncc4)cc32)cc1 | 12.5% | 0.9% | 10% | 2.55% | 15% | 1.51% | 13.2% | 1.73% | 11.6% | 2.6% | 12.8% | 4.33% | 19.1% | 2.78% | 15.2% | 1.39% | 4.24% | 2.79% | 9.41% | -1.05%
8 | CS(=O)(=O)CCNCc1ccc(-c2ccc3ncnc(Nc4ccc(OCc5cccc(C(F)(F)F)c5)cc4)c3c2)o1 | -8.87% | 0.33% | 2.52% | 3.55% | 4.29% | -0.21% | 1.37% | 3.36% | 4.5% | 1.82% | 2.39% | 2.96% | 3.54% | 6.46% | 8.69% | 3% | 5.12% | 4.21% | 8.35% | -6.74%
9 | COc1cc(N2CCN(C(C)C)CC2)ccc1Nc1nc(Nc2cccc(F)c2C(=O)O)c2cc[nH]c2n1 | -0.16% | 3.61% | 5.65% | 1.72% | 3.69% | 1.07% | 2.29% | 4.74% | 5.16% | 3.83% | 7.98% | 4.3% | 5.73% | 5.38% | 5.63% | 68.1% | 80.7% | 4.02% | 5.35% | 2.71%
10 | c1ccc(-c2n[nH]cc2-c2ccnc(-c3ccc(OCCn4ccnc4)cc3)c2)nc1 | -6.97% | 23.1% | 71.2% | 46.9% | 88.1% | 43.8% | 87.2% | 25.9% | 73.4% | 3% | 7.34% | 31.8% | 78.8% | 30.5% | 68.8% | -0.73% | 3.68% | 5.73% | 56.4% | -0.5%
11 | CN(C)CCNC(=O)Nc1ccc(N(C)c2ccnc(Nc3ccc(CS(C)(=O)=O)cc3)n2)cc1 | -1.22% | 2.92% | 10.2% | 5.45% | 12.3% | 4.48% | 15.1% | 5.59% | 17.4% | 4.39% | 14.5% | 7.05% | 14.7% | 5.68% | 19.6% | 3.32% | 11.7% | 5.95% | 16.8% | -5.4%
12 | NS(=O)(=O)c1ccc(N/N=C2\C(=O)Nc3cccc(CCc4ccncc4)c32)cc1 | -3.63% | -0.21% | 3.53% | 2.64% | 7.39% | 3.41% | 8.25% | 1.54% | 7.74% | 1.83% | 6.34% | 3.29% | 8.15% | 3.11% | 4.4% | 1.31% | 4.47% | 2.11% | 3.55% | -0.12%
